Laboratory results published in the supplement of paper PMC3414501.
Structures can show the parent of a compound that is named as a salt. Unmarked numbers belong to inactive results. No stated cut-off is given here; in the data, active = 2 or more and inactive = the rest.

Tested on: S. cerevisiae BY4741 (wild-type), vegetative growth in YPD
Test: growth sensitivity score (doubling time z-score vs DMSO controls); higher = slower growth, strongly negative scores also mark growth inhibition (complete suppression), active = hit call of the paper
Method in brief: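 Rich medium in microtiter plates was seeded with Saccharomyces cerevisiae strains BY4741 and AD1-9 at an OD600 of 0.065, and compounds were added as a 1:100 dilution of DMSO stock. A Tecan GENios reader recorded optical density every 15 min for 24 hours, with eight solvent-only wells in each experiment. Average doubling time was the time to reach a set generation point divided by generation number. The growth sensitivity score was the compound mean minus the solvent-only mean, divided by the solvent-only standard deviation.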

With `Clc1ccccc1C(c1ccccc1)(c1ccccc1)n1ccnc1` [Clotrimazole] (stock concentration (mM, diluted 1:100): 10) the growth sensitivity score was 62.8 (active).
With `CCN1CCN(c2cc3c(cc2F)c(=O)c(C(=O)O)cn3C2CC2)CC1` [Enrofloxacin] (stock concentration (mM, diluted 1:100): 10) the growth sensitivity score was 3.15 (active).

First: CCCCC1=NC2(CCCC2)C(=O)N1Cc1ccc(-c2ccccc2-c2nnn[nH]2)cc1 [Irbesartan] (stock concentration (mM, diluted 1:100): 10.1)
Second: CCCCC(=O)N(Cc1ccc(-c2ccccc2-c2nnn[nH]2)cc1)[C@H](C(=O)O)C(C)C [Valsartan] (stock concentration (mM, diluted 1:100): 10)
The growth sensitivity score of the first is higher: -0.72 for the first, -1.05 for the second.

First: CNCC[C@@H](Oc1ccccc1C)c1ccccc1 [Atomexetine hydrochloride] (stock concentration (mM, diluted 1:100): 8.7)
Second: CN(C)CCCSc1ccccc1NC(=O)/C=C/c1ccccc1 [Cinanserin] (stock concentration (mM, diluted 1:100): 10)
The growth sensitivity score of the first is lower: 0.06 for the first, 1.35 for the second.

Going from `CCOC(=O)C1=C(C)NC(C)=C(C(=O)OCC)C1c1ccccc1/C=C/C(=O)OC(C)(C)C` [Lacidipine] (stock concentration (mM, diluted 1:100): 10) to `COc1ccccc1N1CCN(CCCNc2cc(=O)n(C)c(=O)n2C)CC1` [Urapidil hydrochloride] (stock concentration (mM, diluted 1:100): 10), the growth sensitivity score rises from -1.71 to 0.85.
